Compound activity as filed in PubChem BioAssay.
Sampled rows, rich in hits. Any-hit rate of the full collection: about 10%.
HPGD inh = inhibitors of human 15-hydroxyprostaglandin dehydrogenase (HPGD) | Potency, µM, for inactives: top-dose activity change, negative = inhibition, usual class: inhibitors | P15428 | purified HPGD, NADH fluorescence kinetic, PGE2 substrate | 150,000 compounds, 4.3% hits; note: potency is the fitted concentration of half-maximal effect
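20 nM HPGD preincubated 15 min at room temperature with compound in 50 mM Tris-HCl pH 8, 0.01% Tween 20. Started with 1 mM NAD+ and 30 uM prostaglandin E2; NADH fluorescence (360/450 nm) read 5 times over 30-s intervals, last minus first.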
PNC assembly inh = perinucleolar compartment assembly inhibition. activity change (PNC), negative = inhibition, % at 10 µM. PC3M PTB-GFP, PNC prevalence imaging, 16 h; stronger effect = lower value. 140,000 compounds, 3.1% hits;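 active = readout at or below -70, meaning at least 70% loss of cells showing the perinucleolar compartment, a nuclear body marking cancer cells; inconclusive = readout between -30 and a set limit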;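 note: plate controls were DMSO wells for no effect and camptothecin positive control wells for full effect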
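PC3M cells stably expressing PTB-GFP, 750–1000 cells/well, treated 16 h at 37 °C with compound (23 nl of library stock), in duplicate. After paraformaldehyde fixation and Hoechst stain, imaged at 20x; PNC prevalence scored by image analysis.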
LMNA splice mod = LMNA splicing modulation | HeLa LMNA splicing GFP/RFP minigene ratio, 48 h | Potency, µM (top dose mostly 46.1 µM), without a hit: top-dose ratio change, negative = inhibition, usual class: inhibitors | 200,000 compounds, 0.01% hits | AID 1487; active = well fitted inhibition curve with a large enough effect in the signal ratio, with a control signal flat, not every such curve was filed as active; inconclusive = small, poorly fitted or top-dose-only effect, or effect the other way, or a change in a side signal; the % refers to the signal ratio; note: potency is the fitted concentration of half-maximal effect
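Read-out is the ratio of GFP to DsRed2 object intensity, acquired by 488 nm laser-scanning cytometry on HeLa lamin A-EGFP minigene reporter cells. Compound incubation 48 hrs at 37 °C in Opti-MEM with 2% FBS; DMSO 0.5% final.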
ALOX12 inhib = blocks human 12-lipoxygenase activity; P18054; AID 1452; 150,000 compounds, 0.12% hits; Potency, µM (top dose mostly 57.1 µM), inactives show at the highest dose activity change, negative = inhibition, hits mostly inhibitors; purified 12-hLO, xylenol orange hydroperoxide absorbance; active = well fitted inhibition curve with a large enough effect; inconclusive = small, poorly fitted or top-dose-only effect; note: potency is the fitted concentration of half-maximal effect; nearly all actives have a fitted effect of over 55% in size
Target sequence (P18054 whole entry, looked up): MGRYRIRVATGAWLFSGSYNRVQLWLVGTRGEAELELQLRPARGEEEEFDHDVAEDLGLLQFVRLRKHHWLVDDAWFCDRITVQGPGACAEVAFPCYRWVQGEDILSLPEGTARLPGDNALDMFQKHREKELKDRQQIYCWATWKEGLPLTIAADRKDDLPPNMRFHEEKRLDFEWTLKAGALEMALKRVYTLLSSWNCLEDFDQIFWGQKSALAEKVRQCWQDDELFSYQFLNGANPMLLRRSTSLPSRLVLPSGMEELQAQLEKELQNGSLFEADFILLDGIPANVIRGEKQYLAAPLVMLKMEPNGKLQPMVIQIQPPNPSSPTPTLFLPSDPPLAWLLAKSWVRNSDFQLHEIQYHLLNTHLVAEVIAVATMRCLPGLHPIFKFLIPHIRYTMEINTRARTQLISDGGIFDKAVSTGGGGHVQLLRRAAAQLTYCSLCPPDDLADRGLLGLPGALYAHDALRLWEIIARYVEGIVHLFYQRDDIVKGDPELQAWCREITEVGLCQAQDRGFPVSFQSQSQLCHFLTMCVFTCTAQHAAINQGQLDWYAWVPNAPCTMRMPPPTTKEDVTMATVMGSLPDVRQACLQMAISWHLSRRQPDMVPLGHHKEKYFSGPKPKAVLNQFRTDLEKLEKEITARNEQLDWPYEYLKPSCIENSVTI
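Hydroperoxide output read as Fe(III)-xylenol orange absorbance, 573-to-405 nm ratio, after 30 min reaction with 40 uM arachidonic acid. Enzyme: 150 nM purified human 12hLO, 15 min compound preincubation; 25 mM Hepes pH 7.0, room temperature.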
ALDH1A1 block = ALDH1A1 (human) enzyme inhibition; P00352; Purified ALDH1A1, NADH fluorescence, propionaldehyde substrate; Potency, µM (titrated, usually from 75.3 µM), inactives show top-dose activity, negative = inhibition, most hits filed as inhibitors; 220,000 compounds, 7.3% hits; AID 1030;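 note: potency is the fitted concentration of half-maximal effect; plate controls were no enzyme wells and a reference inhibitor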
The depositor's hits bear a star; ? = inconclusive; / = not tested or not shown; ! = not active in a repeat; [ ] = another dose, or the depositor's remark. Unless noted, calls come from the whole dose curve; as a rule, active = well fitted inhibition curve with a large enough effect (not every such curve was filed as active); inconclusive = small, poorly fitted or top-dose-only effect, or another doubt; inactive = no such curve, though single readings can be large or run the other way. Unless noted, % is set by controls: 0 for no effect and ±100 for the full control effect.

SMILES | HPGD inh | PNC assembly inh | LMNA splice mod | ALOX12 inhib | ALDH1A1 block
COc1cc(C2c3cc4c(cc3C(OC3OC5COC(C)O[C@@H]5C(O)C3O)C3COC(=O)C23)OCO4)cc(OC)c1O (stereo partly specified) | -4% | / | / | -2% | 0%
O=C(Nc1c2c(nc3ccccc13)CCCC2)c1ccccc1F | -4% | -119* | -2% | 1% | -2%
Cc1nc(NCCO)c2nc(-c3ccccc3)n(CCN(C)C)c2n1 | ? | / | / | 0% | ?
c1ccc2c(CC3NCCN3)cccc2c1 | -5% | / | / | -2%[11.4 µM] | -1%[13.5 µM]
Cc1ccc2c(c1)c1c3n2CC(=C2C(=O)OC(C)(C)OC2=O)NC3CCC1 (stereo unspecified) | -17% | 8 | 1% | -20% | 10µM*
CN1C(=O)/C(=C/c2ccc(O)c([N+](=O)[O-])c2)NC1=S | / | / | ? | / | 11µM*
O=S(=O)(c1ccccc1F)N1CCN(CC(O)c2ccccc2)CC1 (stereo unspecified) | / | / | 1%[46 µM] | / | -4%
O=C1CCC[C@@H](C(C(=O)OCc2ccccc2)C(=O)OCc2ccccc2)C1 | / | / | / | / | -23%[13.5 µM]
COc1ccc(-n2c(C)cc(/C=C3\C(=O)NN(c4ccccc4)C3=O)c2C)cc1 | -10% | -5 | ? | -5% | ?
CCN(CC)S(=O)(=O)c1ccc(S(=O)(=O)Nc2cc3c(cc2C(C)=O)OCO3)cc1 | / | -16 | ? | -4% | 3.2µM*
CCOC(=O)c1ccc2c(c1)n(CC)c(C)[n+]2CC | / | / | ? | / | 0%
O=C(O)c1cccc(Oc2ccccc2[N+](=O)[O-])c1 | -11% | -116* | -1% | -2% | 0%
Cc1cc(C)c(C#N)c(SCC(O)CS(=O)(=O)Cc2ccccc2)n1 (stereo unspecified) | -18% | 45 | 2% | -5% | 28µM*
COC(=O)C(NC(=O)c1ccco1)(Nc1cc(C)ccn1)C(F)(F)F (stereo unspecified) | -8% | -100* | -1% | 0% | 9%
Cc1cc(C(C#N)c2ccccc2)n2ncnc2n1 (stereo unspecified) | -7% | -21 | 3% | -2% | ?
NNC(=O)Cc1cccnc1 | -10% | / | / | 6%[11.4 µM] | 8%[13.5 µM]
Cc1ccc(C(=O)OCC(=O)Nc2ccc3c(c2)OCO3)o1 | -6% | -100* | -3% | 3% | -1%
CCOC(=O)C(Oc1ccc2c(-c3ccccc3)cc(=O)oc2c1)c1ccccc1 (stereo unspecified) | -19% | ? | ? | 0% | ?
S=C(c1ccc(-c2ccc(Cl)cc2Cl)o1)N1CCCCC1 | ? | 22 | -6% | -7% | 14µM*
O=[N+]([O-])c1ccccc1CNC(Cc1ccccc1)c1ccccc1 (stereo unspecified) | -14% | ? | 8% | -6% | 13µM*
Oc1[nH]c(=S)sc1C=C1N=c2ccccc2=N1 | / | / | ? | / | 6%
CCCCn1c(/N=C/c2ccc(N(C)C)cc2)nc2ccccc21 | -16% | 105 | -4% | -4% | 2.8µM*
COc1ccccc1Nc1nc2c(s1)CCC2 | ? | 78 | 10% | -9% | 18µM*
O=S(=O)(Nc1cccnc1)c1cccc(C(F)(F)F)c1 | -12% | -92* | 7% | -5% | 3%
CNc1ccc(/C=C/C(=O)c2cccc3ccccc23)cc1[N+](=O)[O-] | -12% | 7 | -22% | 4% | ?
SMILES | HPGD inh | PNC assembly inh | LMNA splice mod | ALOX12 inhib | ALDH1A1 block
O=C(CSc1ccccc1)Nc1ccc(N2CCOCC2)cc1 | -8% | 2 | -6% | -3% | ?
O=C1CC(c2ccco2)Cc2nc(Nc3ccc(F)cc3)ncc21 (stereo unspecified) | -18% | 8 | -5% | -17% | 10µM*
CC1(C)Oc2ccc(C(=O)N3CCCC3)cc2N(CC(=O)NCc2ccccc2)C1=O | -9% | 2 | -10% | 0% | 0%
Cc1sc2nc(CSc3ccccc3)nc(N3CCC(C(N)=O)CC3)c2c1C | / | / | / | / | -15%
CCNC(=S)NNC(=S)NCc1ccccc1 | 28µM* | -9 | 7% | ? | -3%
Cn1nnnc1SCCCNCc1ccccc1OCc1ccccc1F | / | / | -17%[46 µM] | / | /
CCc1ccc(-c2nn(CC(=O)NC3CCCC3)c3c2cnc2ccc(F)cc23)cc1 | / | / | 8%[46 µM] | / | /
CC(C)(C)OC(=O)N1CCC(c2c(C(=O)NCCN3CCOCC3)cnn2-c2ccc(F)cc2F)CC1 | / | / | 3%[46 µM] | / | /
CCN(CC)S(=O)(=O)c1ccc(NC(=O)COC(=O)CCc2cc(OC)c(OC)c(OC)c2)cc1 | -5% | 23 | -8% | 2% | 2.5µM*
NCCC[C@@H](CC(=O)N[C@@H]1CCNC[C@H]1C(=O)N[C@H](CC(=O)N[C@@H](CCC(=O)O)CC(=O)O)Cc1ccccc1)NC(=O)C[C@H](Cc1c[nH]c2ccccc12)NC(=O)[C@@H]1CNCC[C@H]1N | -5% | / | / | 0% | 6%
COC(=O)C1CCN(c2nc3ccccc3nc2C(C#N)C(=O)OCC(C)C)CC1 (stereo unspecified) | -5% | -83* | -5% | -2% | ?
Clc1ccccc1CN1CCN(/N=C/C=C\c2ccco2)CC1 | / | / | 3%[46 µM] | / | 3.2µM*
COc1ncc2nc(CCc3ccccc3)c(=O)n(Cc3ccc(F)cc3)c2n1 | -13% | / | / | -8% | 0%
CN(Cc1ccccc1)CC(O)COc1ccc(CNCCOc2cccnc2)cc1 (stereo unspecified) | / | / | / | / | 7%
Cc1onc(-c2c(Cl)cccc2Cl)c1/C(N)=N/OC(=O)C1CC1 | / | / | / | / | -7%
Cn1nnnc1SCCNCc1cc(Cl)ccc1OCc1ccccc1 | -4% | -3 | ? | -5% | 13µM*
CC1(C)CC2CC(C)(CN2C(=O)COc2cccc3ccccc23)C1 (stereo unspecified) | 32µM* | 3 | -7% | -2% | 4%
Cn1c(COc2ccc(Cl)cc2)nnc1SCc1ncc(-c2ccccc2)o1 | -5% | ? | ? | -16% | 20µM*
COc1cccc(-n2nnc3c(=O)n(CC(=O)N4CCCc5ccccc54)cnc32)c1 | 22µM* | 8 | 8% | -5% | ?
O=C(N1CCCCC1)N1CCN(C(=O)N(c2ccccc2)c2ccccc2)CC1 | -1% | -1 | 0% | -1% | 11µM*
CC1(OC(=O)C2CCCC2)C(=O)C=C2C=C(c3ccsc3)N(Cc3ccco3)C=C2C1=O (stereo unspecified) | -11% | / | ? | -17%[11.4 µM] | 3.5µM*
O=C(CNCC1CCCO1)Nc1ccccc1N1CCOCC1 (stereo unspecified) | -4% | -86* | 11% | -5% | ?
Cc1ccc(-n2ncc3c(NCc4ccccc4)ncnc32)cc1Cl | / | / | -11%[46 µM] | / | /
N[C@H](C(=O)N[C@@H]1C(=O)N2C(C(=O)O)=C(Cl)CS[C@@H]12)c1ccccc1 | -11% | / | ? | -3%[25.6 µM] | 11µM*!
Cc1ccc(C(=O)NC(=S)Nc2ccc(N3CCOCC3)cc2)c(C)c1 | / | / | ? | / | 32µM*
CC(=O)N[C@H]1C(O[C@@H]2O[C@H](C[C@@H](O)[C@H]3O[C@@H](N4CCC(=O)NC4=O)[C@H](O)[C@@H]3O)[C@H](O)[C@H](O)[C@H]2NC(=O)/C=C/CCCCCCCCCCC(C)C)OC(CO)[C@@H](O)[C@@H]1O (stereo partly specified) | -3% | / | / | -3%[0.00818 µM] | -4%
Cc1ccc(S(=O)(=O)Nc2c(C)nn(C)c2C)cc1 | -3% | ? | -21% | 5% | 10%
COc1ccc(-c2cn(-c3ccc(OC)cc3)c3[n+]2-c2ccccc2CC3)cc1 | -10% | -96* | ? | 0% | ?
Cc1[nH]c(=O)[nH]c(=O)c1NS(=O)(=O)c1ccccc1 | 0% | -18 | -7% | -2% | 10%
